The panel holds about 79,000 compounds, 15% with a hit somewhere; the sample as a whole holds those more often. Cut-off read from the data, not from the text of the source: active = growth inhibition above about 70%; inactive = the rest.
How the values were obtained:
[1] = NCI Yeast Anticancer Drug Screen. Data for the rad50 strain (AID 155);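 note: 0% = growth of vehicle-only cultures of the same strain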; settings: S. cerevisiae rad50 strain growth inhibition; at 50.0 µM; active compounds read high
Summary of the method: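 Inhibition values express reduced yeast growth in compound-treated cultures relative to vehicle-treated controls.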

[2] = NCI Yeast Anticancer Drug Screen. Data for the mec2-1 strain (AID 157); settings: S. cerevisiae mec2-1 strain, at 50.0 µM, active compounds read high
Summary of the method: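 Vehicle-treated cultures served as reference for growth inhibition of compound-exposed mec2-1 yeast.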

[3] = NCI Yeast Anticancer Drug Screen. Data for the mlh1 rad18 strain (AID 175); settings: S. cerevisiae mlh1 rad18 strain growth inhibition; at 50.0 µM; active compounds read high
Summary of the method: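 Vehicle-treated cultures served as the reference for growth inhibition in a yeast strain carrying DNA damage repair alterations exposed to each compound.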

Measured: growth inhibition

O=C(N/N=C/c1ccc2c(c1)CCC2)c1cc2ccccc2cc1O
inactive: [1] 2.55% | [2] -8.15% | [3] 7.2%

CCCCCCCCCCCCCCCCOc1ccc(C)cc1
inactive: [1] -14.3% | [2] -29.5% | [3] -27.9%

CCN(CC)CCCOC(=O)N(Cc1ccc(Cl)cc1)C1CC1
inactive: [1] 51.2% | [2] 12.8% | [3] 46.6%

Fc1ccc(P(c2ccc(F)cc2)c2ccc(F)cc2)cc1
inactive: [1] 41.4% | [2] 9.6% | [3] 19.1%

Cn1c(=S)sc2ccc3ccccc3c21
inactive: [1] -17.4% | [2] -11.1% | [3] -25.9%

Clc1ccc(C(c2cccs2)N2CCNCC2)cc1 (stereo unspecified)
inactive: [1] 5.45% | [2] -2.75% | [3] 5.35%

CCCCCCC(=O)CCCC(C)CCCC(C)C (stereo unspecified)
inactive: [1] -13.5% | [2] -23.6% | [3] -3.85%

O=CNC(Cc1ccc(O)cc1)C(=O)O (stereo unspecified)
inactive: [1] 4.1% | [2] -30.4% | [3] -8.4%

CCOC(=O)C(C)Oc1ccccc1[N+](=O)[O-] (stereo unspecified)
inactive: [1] -24.6% | [2] -41.2% | [3] -15.8%

Cc1ccccc1CC1c2[nH]c3ccccc3c2CCN1C (stereo unspecified)
inactive: [1] -9.95% | [2] -50.5% | [3] -22.4%

O=C(O)CSCc1nc2ccccc2[nH]1
inactive: [1] -10.8% | [2] -15.7% | [3] 41.8%

COC(=O)c1cc(NC(=O)CC(=O)c2cccc(N)c2)cc(C(=O)OC)c1
inactive: [1] -3.8% | [2] -12.8% | [3] 8.4%

— PubChem BioAssay (NCI)
